Test results as given in PubChem BioAssay (EPA / NIEHS).
The source made the active and inactive calls. How the source made its calls: active means hit-call score of the fitted dose curve at least 0.9, where 1 is the maximum; inactive means score below 0.9.

Assays:
Settings in all cases: mRNA level, 48 h; actives raise or lower the signal
[1] = read-out: ABC Transporter (ABCC3), ABCC3 (gene 8714); experiment: LTEA_HepaRG_ABCC3: Life Technologies and Expression Analysis (LTEA) Assay for ABC Transporter (ABCC3) using HepaRG (AID 2283462)
How it was run: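 Differentiated HepaRG liver cells receive test chemicals at eight concentrations (max 100 uM) for 48 h. Expression of ABCC3 is quantified by qRT-PCR against ACTB, GAPDH and POLR2A, and activity is fitted in both directions against the DMSO control.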

[2] = read-out: ABC Transporter (ABCB11), ABCB11 (gene 8647); experiment: LTEA_HepaRG_ABCB11: Life Technologies and Expression Analysis (LTEA) Assay for ABC Transporter (ABCB11) using HepaRG (AID 2283463)
How it was run: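 ABCB11 transcript levels are read by Fluidigm TaqMan qRT-PCR after 48 h chemical treatment of human HepaRG cells. Concentrations span 100 uM downward in half-log steps with 0.5% DMSO; gain or loss is fitted against DMSO controls.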

[3] = read-out: ABC Transporter (ABCC2), ABCC2 (gene 1244); experiment: LTEA_HepaRG_ABCC2: Life Technologies and Expression Analysis (LTEA) Assay for ABC Transporter (ABCC2) using HepaRG (AID 2283464)
How it was run: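 Gene expression of ABCC2 was determined by qRT-PCR in HepaRG cells exposed 48 h to chemicals (highest 100 uM, half-log dilutions). Activity was fitted in both directions relative to 0.5% DMSO vehicle.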

[4] = read-out: Broad substrate specificity ATP-binding cassette transporter ABCG2 (Homo sapiens) (UniProt Q9UNQ0); experiment: LTEA_HepaRG_ABCG2: Life Technologies and Expression Analysis (LTEA) Assay for ABC Transporter (ABCG2) using HepaRG (AID 2283465)
How it was run: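 Read-out is ABCG2 mRNA induction or loss quantified by qRT-PCR after 48 h chemical treatment of human HepaRG cells, normalized to three housekeeping genes. Concentrations reached 100 uM top in half-log steps; fitting was bidirectional against 0.5% DMSO.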

[5] = read-out: ATP-citrate lyase (ACLY), ACLY (gene 47); experiment: LTEA_HepaRG_ACLY: Life Technologies and Expression Analysis (LTEA) Assay for ATP-citrate lyase (ACLY) using HepaRG (AID 2283466)
How it was run: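 HepaRG, 48 h exposure, 8-pt half-log dilutions (top 100 uM), 0.5% DMSO. Readout: ACLY mRNA, TaqMan qRT-PCR, housekeeping-normalized (ACTB/GAPDH/POLR2A). Bidirectional curve fit vs DMSO.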

[6] = read-out: Peroxisomal acyl-coenzyme A oxidase 1 (ACOX1) gene, ACOX1 (gene 51); experiment: LTEA_HepaRG_ACOX1: Life Technologies and Expression Analysis (LTEA) Assay for Peroxisomal acyl-coenzyme A oxidase 1 (ACOX1) gene using HepaRG (AID 2283467)
How it was run: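 Measured by qRT-PCR against three housekeeping genes: ACOX1 transcript change in human HepaRG cells after 48 h dosing. Concentrations ran up to 100 uM in half-log steps. Curves were fitted bidirectionally relative to 0.5% DMSO.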

[7] = read-out: Alkaline Phosphatase, Placental (ALPP) gene, ALPP (gene 250); experiment: LTEA_HepaRG_ALPP: Life Technologies and Expression Analysis (LTEA) Assay for Alkaline Phosphatase, Placental (ALPP) gene using HepaRG (AID 2283468)
How it was run: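 Expression of ALPP was quantified by qRT-PCR against three housekeeping genes in human HepaRG cultures treated for 48 h with an eight-point concentration series up to 100 uM. Activity in either direction was fitted relative to 0.5% DMSO.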

[8] = read-out: Bcl-2 (BAD) gene, BAD (gene 572); experiment: LTEA_HepaRG_BAD: Life Technologies and Expression Analysis (LTEA) Assay for Bcl-2 (BAD) gene using HepaRG (AID 2283469)
How it was run: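 BAD transcript change, measured by qRT-PCR against three housekeeping genes and fitted in both directions relative to 0.5% DMSO, after 48 h chemical treatment of human HepaRG liver cells at concentrations up to 100 uM.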

[9] = read-out: Bcl-2 (BAX) gene, BAX (gene 581); experiment: LTEA_HepaRG_BAX: Life Technologies and Expression Analysis (LTEA) Assay for Bcl-2 (BAX) gene using HepaRG (AID 2283470)
How it was run: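 HepaRG (human liver), 48 h exposure, duplicate wells. 8-pt curve, half-log from 100 uM, 0.5% DMSO. BAX transcript by TaqMan qRT-PCR; ACTB/GAPDH/POLR2A normalization; gain or loss vs DMSO baseline.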

[10] = read-out: adenosine kinase (ADK) gene, ADK (gene 132); experiment: LTEA_HepaRG_ADK: Life Technologies and Expression Analysis (LTEA) Assay for adenosine kinase (ADK) gene using HepaRG (AID 2283471)
How it was run: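 Following 48 h exposure of HepaRG cells in 0.5% DMSO (top concentration 100 uM, duplicate wells), ADK mRNA induction or suppression was measured by qRT-PCR, normalised to ACTB/GAPDH/POLR2A, and fitted bidirectionally relative to vehicle.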

[11] = read-out: Alpha-fetoprotein (AFP) gene, AFP (gene 174); experiment: LTEA_HepaRG_AFP: Life Technologies and Expression Analysis (LTEA) Assay for Alpha-fetoprotein (AFP) gene using HepaRG (AID 2283472)
How it was run: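 HepaRG, single lot; 48 h post-plating -> serum-free induction medium; cpd 8-pt, 100 uM top, half-log, 0.5% DMSO, duplicate, 48 h. RNA -> qRT-PCR AFP, norm ACTB/GAPDH/POLR2A. Bidirectional fit vs DMSO.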

[12] = read-out: BCL2L11 (gene 10018); experiment: LTEA_HepaRG_BCL2L11: Life Technologies and Expression Analysis (LTEA) Assay for Bcl-2 (BCL2L11) gene using HepaRG (AID 2283473)
How it was run: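 Cells were plated, cultured 48 h, switched to serum-free induction medium, then dosed in duplicate for 48 h at eight half-log concentrations up to 100 uM. Lysates underwent RNA isolation and TaqMan qRT-PCR; gain or loss versus DMSO was fitted.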

[13] = read-out: Apolipoprotein A-V (APOA5) gene, APOA5 (gene 116519); experiment: LTEA_HepaRG_APOA5: Life Technologies and Expression Analysis (LTEA) Assay for Apolipoprotein A-V (APOA5) gene using HepaRG (AID 2283474)
How it was run: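 Human liver HepaRG cells are treated 48 h with test chemicals (100 uM top, half-log dilutions, 0.5% DMSO). APOA5 mRNA induction or loss is measured by qRT-PCR relative to vehicle.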

[14] = read-out: Apoptosis regulator Bcl-2 (Homo sapiens) (UniProt P10415); experiment: LTEA_HepaRG_BCL2: Life Technologies and Expression Analysis (LTEA) Assay for Bcl-2 gene using HepaRG (AID 2283475)
How it was run: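 HepaRG, plated 48 h then switched to serum-free induction medium; dosed 48 h, 8 conc. (max 100 uM, half-log steps), duplicate, 0.5% DMSO. Lysis in RLT, RNA isolated, TaqMan qRT-PCR for BCL2; ACTB/GAPDH/POLR2A normalisation; bidirectional fit vs DMSO.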

[15] = read-out: Bcl-2 (BID) gene, BID (gene 637); experiment: LTEA_HepaRG_BID: Life Technologies and Expression Analysis (LTEA) Assay for Bcl-2 (BID) gene using HepaRG (AID 2283476)
How it was run: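 Transcript levels of BID, measured by qRT-PCR and normalized to three housekeeping genes, were fitted bidirectionally against DMSO controls. Cells were HepaRG, dosed 48 h at up to 100 uM.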

[16] = read-out: Caspase-3 (Homo sapiens) (UniProt P42574); experiment: LTEA_HepaRG_CASP3: Life Technologies and Expression Analysis (LTEA) Assay for cysteine-aspartic acid protease (CASP3) using HepaRG (AID 2283477)
How it was run: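 In HepaRG liver cells dosed for 48 h at up to 100 uM (eight-point, duplicate), CASP3 expression changes are scored by qRT-PCR. Activity is fitted in both directions with 0.5% DMSO as baseline.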

[17] = read-out: Cytochrome P450 (CYP24A1), CYP24A1 (gene 1591); experiment: LTEA_HepaRG_CYP24A1: Life Technologies and Expression Analysis (LTEA) Assay for Cytochrome P450 (CYP24A1) using HepaRG (AID 2283478)
How it was run: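 Human liver HepaRG cultures receive each chemical for 48 h across an eight-point half-log series topping at 100 uM in 0.5% DMSO. Induction or suppression of CYP24A1 mRNA is scored relative to vehicle after housekeeping-gene normalization.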

[18] = read-out: Cytochrome P450 (CYP1A2), CYP1A2 (gene 1544); experiment: LTEA_HepaRG_CYP1A2: Life Technologies and Expression Analysis (LTEA) Assay for Cytochrome P450 (CYP1A2) using HepaRG (AID 2283479)
How it was run: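 Assesses CYP1A2 mRNA in human HepaRG liver cells after 48 h chemical exposure at up to 100 uM. Values come from qRT-PCR with bidirectional curve fitting relative to DMSO.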

[19] = read-out: cysteine-aspartic acid protease (CASP8), CASP8 (gene 841); experiment: LTEA_HepaRG_CASP8: Life Technologies and Expression Analysis (LTEA) Assay for cysteine-aspartic acid protease (CASP8) using HepaRG (AID 2283480)
How it was run: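 HepaRG, 48 h exposure, duplicate wells; 8 conc, half-log from 100 uM, 0.5% DMSO. Serum-free induction medium. CASP8 mRNA by TaqMan qRT-PCR, norm. ACTB/GAPDH/POLR2A; gain/loss fitted vs DMSO.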

[20] = read-out: growth arrest and DNA damage 45 (GADD45B), GADD45B (gene 4616); experiment: LTEA_HepaRG_GADD45B: Life Technologies and Expression Analysis (LTEA) Assay for growth arrest and DNA damage 45 (GADD45B) using HepaRG (AID 2283461)
How it was run: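 Values are bidirectional concentration-response fits against 0.5% DMSO controls. Underlying data: qRT-PCR mRNA levels in human HepaRG liver cells treated 48 h in serum-free induction medium, eight concentrations topping at 100 uM.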

Measured: AC50

Caspase-3 (Homo sapiens), sequence (P42574 whole entry, looked up): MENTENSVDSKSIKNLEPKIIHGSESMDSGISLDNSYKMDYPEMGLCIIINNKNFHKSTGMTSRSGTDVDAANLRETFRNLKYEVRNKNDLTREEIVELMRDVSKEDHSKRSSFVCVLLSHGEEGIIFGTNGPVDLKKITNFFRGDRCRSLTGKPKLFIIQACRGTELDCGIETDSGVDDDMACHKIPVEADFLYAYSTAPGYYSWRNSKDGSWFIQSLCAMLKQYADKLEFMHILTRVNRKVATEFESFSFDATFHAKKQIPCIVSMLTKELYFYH
Broad substrate specificity ATP-binding cassette transporter ABCG2 (Homo sapiens), sequence (Q9UNQ0 whole entry, looked up): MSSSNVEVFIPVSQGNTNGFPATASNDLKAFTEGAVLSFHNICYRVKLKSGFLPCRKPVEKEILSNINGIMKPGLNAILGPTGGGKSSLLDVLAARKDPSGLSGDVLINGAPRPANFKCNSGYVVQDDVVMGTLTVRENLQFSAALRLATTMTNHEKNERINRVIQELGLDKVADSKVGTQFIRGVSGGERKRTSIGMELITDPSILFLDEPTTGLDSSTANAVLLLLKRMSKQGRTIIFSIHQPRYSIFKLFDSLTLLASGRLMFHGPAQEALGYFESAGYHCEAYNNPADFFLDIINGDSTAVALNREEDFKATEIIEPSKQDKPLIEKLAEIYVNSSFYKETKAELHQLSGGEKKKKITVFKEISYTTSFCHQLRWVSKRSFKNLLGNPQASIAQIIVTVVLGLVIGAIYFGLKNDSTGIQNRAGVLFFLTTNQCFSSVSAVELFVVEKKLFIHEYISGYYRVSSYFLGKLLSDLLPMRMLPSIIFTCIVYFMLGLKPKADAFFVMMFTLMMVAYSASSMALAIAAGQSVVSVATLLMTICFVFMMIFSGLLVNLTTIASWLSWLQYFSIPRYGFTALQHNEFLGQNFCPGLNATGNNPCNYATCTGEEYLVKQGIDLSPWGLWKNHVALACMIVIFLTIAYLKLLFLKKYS
Apoptosis regulator Bcl-2 (Homo sapiens), sequence (P10415 whole entry, looked up): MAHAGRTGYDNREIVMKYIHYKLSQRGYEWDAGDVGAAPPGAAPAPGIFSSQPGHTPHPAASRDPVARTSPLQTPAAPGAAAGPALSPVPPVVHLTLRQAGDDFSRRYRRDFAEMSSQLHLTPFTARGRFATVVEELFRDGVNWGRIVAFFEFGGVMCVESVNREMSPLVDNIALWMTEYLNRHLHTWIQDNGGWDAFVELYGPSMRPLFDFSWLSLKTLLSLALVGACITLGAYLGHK

O=c1c(O)c(-c2ccc(O)c(O)c2)oc2cc(O)cc(O)c12
active: [2] 76.7 µM | [11] 79 µM | [18] 0.806 µM
not listed: [20]
inactive: all other assays above

C1CCC(SSC2CCCCC2)CC1
not listed: [5] | [13] | [15]
inactive: all other assays above

CC(=O)C(C)=CC1C(C)=CCCC1(C)C (stereo not drawn)
not listed: [5] | [9] | [15]
inactive: all other assays above

CN1CCN(Cc2cc(-c3ccc4[nH]c(=O)oc4c3)co2)[C@@H](c2ccc(F)cc2)C1
active: [1] 78 µM | [2] 67.9 µM | [7] 50 µM | [11] 90.1 µM | [18] 65.7 µM
not listed: [13] | [20]
inactive: all other assays above

CC1(C)NC(=O)NC1=O
not listed: [5] | [9] | [13] | [15]
inactive: all other assays above

FC(F)(F)C(F)(F)C(F)(F)C(F)(F)C(F)(F)C(F)(F)CCI
not listed: [15] | [20]
inactive: all other assays above

Oc1ccc2ccccc2c1N=Nc1ccccc1
active: [2] 6.98 µM | [4] 30.3 µM | [6] 11.1 µM | [11] 27.9 µM | [12] 15.1 µM | [14] 31.5 µM | [18] 0.232 µM
not listed: [13] | [20]
inactive: all other assays above
